Experimental data from paper PMC7862700, “An all-to-all approach to the identification of sequence-specific readers for epigenetic DNA modifications on cytosine”.

Target: T1, ETS2 (Homo sapiens, UniProt P15036 1-469)
T1 sequence: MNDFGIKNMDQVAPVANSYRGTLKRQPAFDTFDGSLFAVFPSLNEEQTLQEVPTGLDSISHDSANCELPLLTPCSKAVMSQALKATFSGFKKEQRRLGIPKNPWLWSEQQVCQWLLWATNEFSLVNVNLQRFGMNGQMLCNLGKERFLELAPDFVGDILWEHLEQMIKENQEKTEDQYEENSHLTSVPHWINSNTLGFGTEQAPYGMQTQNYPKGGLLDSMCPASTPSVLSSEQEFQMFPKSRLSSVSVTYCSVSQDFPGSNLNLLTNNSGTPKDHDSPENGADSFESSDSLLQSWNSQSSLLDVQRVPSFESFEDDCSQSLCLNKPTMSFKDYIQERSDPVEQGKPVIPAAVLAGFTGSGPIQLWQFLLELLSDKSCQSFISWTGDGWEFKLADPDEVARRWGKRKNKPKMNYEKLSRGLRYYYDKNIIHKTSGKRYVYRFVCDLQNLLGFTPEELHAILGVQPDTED
Experiment: DAPPL (digital affinity profiling via proximity ligation, sequencing); 10 mM Tris-HCl pH 7.5, 50 mM NaCl, 1 mM DTT, 4% glycerol, room temperature, 30 min; GST-TFs on glutathione beads, 16-mer random dsDNA library, 0.1% formaldehyde crosslink after washing; high values mean tight binding
Conditions: protein: recombinant; tags: N-terminal GST; dsDNA, one strand shown
Method in brief: (§1)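 Yeast served to express human transcription factors as GST fusions, which were then captured on glutathione beads and labelled with DNA barcodes. Pooled with a tag-only sample, they were incubated with 200 nmole of a 16-mer random double-stranded DNA library for 30 min at room temperature in Tris/NaCl/DTT/glycerol buffer, washed, crosslinked with 0.1% formaldehyde, ligated by proximity, amplified by PCR and sequenced. Dividing each hexamer's read frequency for a factor by its frequency for the tag-only sample gives the binding signal.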

Sequence	binding signal
TCTTCG	1.55 fold enrichment (6-mer frequency, TF over GST control)
GCTTTG	1.16 fold enrichment (6-mer frequency, TF over GST control)
TCTCTG	1.61 fold enrichment (6-mer frequency, TF over GST control)
TAAAAG	1.18 fold enrichment (6-mer frequency, TF over GST control)
CCTTAA	1.29 fold enrichment (6-mer frequency, TF over GST control)
CTTTTT	1.31 fold enrichment (6-mer frequency, TF over GST control)
CTTCAA	1.25 fold enrichment (6-mer frequency, TF over GST control)
ACTAAA	1.3 fold enrichment (6-mer frequency, TF over GST control)
ATATCC	2.76 fold enrichment (6-mer frequency, TF over GST control)
AATCTC	1.19 fold enrichment (6-mer frequency, TF over GST control)
TACCCG	1.42 fold enrichment (6-mer frequency, TF over GST control)
CCTGTT	1.8 fold enrichment (6-mer frequency, TF over GST control)
TTTTCC	1.69 fold enrichment (6-mer frequency, TF over GST control)
AAAACT	1.24 fold enrichment (6-mer frequency, TF over GST control)
TAATAC	1.12 fold enrichment (6-mer frequency, TF over GST control)
GACTTC	2.58 fold enrichment (6-mer frequency, TF over GST control)
ATGGCA	1.15 fold enrichment (6-mer frequency, TF over GST control)
TCCGAC	1.48 fold enrichment (6-mer frequency, TF over GST control)
TTACAG	1.21 fold enrichment (6-mer frequency, TF over GST control)
AATTTC	1.83 fold enrichment (6-mer frequency, TF over GST control)

Sequence	binding signal
ACCAAT	1.39 fold enrichment (6-mer frequency, TF over GST control)
TAACAC	1.29 fold enrichment (6-mer frequency, TF over GST control)
TTAGGG	1.08 fold enrichment (6-mer frequency, TF over GST control)
CTACAC	1.25 fold enrichment (6-mer frequency, TF over GST control)
CTAGCT	1.25 fold enrichment (6-mer frequency, TF over GST control)
ATCCAT	1.17 fold enrichment (6-mer frequency, TF over GST control)
TAGTAC	1.17 fold enrichment (6-mer frequency, TF over GST control)
TTTGAA	1.23 fold enrichment (6-mer frequency, TF over GST control)
AACCTA	1.11 fold enrichment (6-mer frequency, TF over GST control)
GATGTT	1.24 fold enrichment (6-mer frequency, TF over GST control)
CCTTAG	1.27 fold enrichment (6-mer frequency, TF over GST control)
CGCGCT	1.25 fold enrichment (6-mer frequency, TF over GST control)
CATCTA	1.13 fold enrichment (6-mer frequency, TF over GST control)
TCTATT	1.23 fold enrichment (6-mer frequency, TF over GST control)
CTATTT	1.71 fold enrichment (6-mer frequency, TF over GST control)
TTCAGG	1.12 fold enrichment (6-mer frequency, TF over GST control)
GCTATA	1.14 fold enrichment (6-mer frequency, TF over GST control)
CTCATT	1.49 fold enrichment (6-mer frequency, TF over GST control)
CAATTT	1.28 fold enrichment (6-mer frequency, TF over GST control)

Target: T2, SPDEF (Homo sapiens, UniProt O95238 1-335)
T2 sequence: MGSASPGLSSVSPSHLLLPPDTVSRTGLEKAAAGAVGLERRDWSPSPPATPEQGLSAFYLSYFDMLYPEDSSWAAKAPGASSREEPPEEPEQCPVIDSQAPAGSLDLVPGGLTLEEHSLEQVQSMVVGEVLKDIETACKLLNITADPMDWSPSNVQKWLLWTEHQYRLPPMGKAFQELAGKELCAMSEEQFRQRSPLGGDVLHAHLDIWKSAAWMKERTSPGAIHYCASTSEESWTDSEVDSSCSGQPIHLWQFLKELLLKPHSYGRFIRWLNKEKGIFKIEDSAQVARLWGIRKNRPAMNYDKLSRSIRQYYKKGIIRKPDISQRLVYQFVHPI
Experiment: as above
Conditions: protein: recombinant; tags: N-terminal GST; dsDNA, one strand shown
Method in brief: as §1

Sequence	binding signal
TCTTCG	1.49 fold enrichment (6-mer frequency, TF over GST control)
GCTTTG	1.12 fold enrichment (6-mer frequency, TF over GST control)
TCTCTG	1.5 fold enrichment (6-mer frequency, TF over GST control)
TAAAAG	1.08 fold enrichment (6-mer frequency, TF over GST control)
CCTTAA	1.44 fold enrichment (6-mer frequency, TF over GST control)
CTTTTT	1.32 fold enrichment (6-mer frequency, TF over GST control)
CTTCAA	1.34 fold enrichment (6-mer frequency, TF over GST control)
ACTAAA	1.25 fold enrichment (6-mer frequency, TF over GST control)
ATATCC	4.48 fold enrichment (6-mer frequency, TF over GST control)
AATCTC	1.14 fold enrichment (6-mer frequency, TF over GST control)
TACCCG	1.59 fold enrichment (6-mer frequency, TF over GST control)
CCTGTT	2.09 fold enrichment (6-mer frequency, TF over GST control)
TTTTCC	1.67 fold enrichment (6-mer frequency, TF over GST control)
AAAACT	1.09 fold enrichment (6-mer frequency, TF over GST control)
TAATAC	1.12 fold enrichment (6-mer frequency, TF over GST control)
GACTTC	2.13 fold enrichment (6-mer frequency, TF over GST control)
ATGGCA	1.1 fold enrichment (6-mer frequency, TF over GST control)
TCCGAC	1.43 fold enrichment (6-mer frequency, TF over GST control)
TTACAG	1.18 fold enrichment (6-mer frequency, TF over GST control)
